Assay in all cases: DAPPL (digital affinity profiling via proximity ligation, sequencing); 10 mM Tris-HCl pH 7.5, 50 mM NaCl, 1 mM DTT, 4% glycerol, room temperature, 30 min; GST-TFs on glutathione beads, 16-mer random dsDNA library, 0.1% formaldehyde crosslink after washing; high values mean tight binding
Experiment [1] addresses T1, FEV (Homo sapiens, UniProt Q99581 1-238).
T1 sequence: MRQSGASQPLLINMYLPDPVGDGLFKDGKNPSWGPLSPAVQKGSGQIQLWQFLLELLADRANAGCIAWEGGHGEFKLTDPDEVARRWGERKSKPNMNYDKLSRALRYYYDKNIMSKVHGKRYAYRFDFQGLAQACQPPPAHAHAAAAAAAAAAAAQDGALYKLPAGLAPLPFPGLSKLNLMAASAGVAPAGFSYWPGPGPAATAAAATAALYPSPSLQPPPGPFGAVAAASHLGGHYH
The settings on record: protein: recombinant; tags: N-terminal GST; dsDNA, one strand shown. The method, boiled down:
(§1)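 A tag-only sample was pooled with DNA-barcoded human transcription factors that had been expressed in yeast as GST fusions and captured on glutathione beads. The pools were incubated for 30 min at room temperature with 200 nmole of a random double-stranded 16-mer DNA library in Tris/NaCl/DTT/glycerol buffer, then washed, crosslinked with 0.1% formaldehyde, proximity-ligated (BsaI/T4 ligase, 1 h, 37 °C), PCR-amplified and sequenced on an Illumina NextSeq500. Binding signal is each hexamer's read frequency for a factor divided by its frequency for the tag-only sample.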

Experiment [2] has as its target ETV5 (Homo sapiens, UniProt P41161 1-510). Particulars: protein: recombinant; tags: N-terminal GST; dsDNA, one strand shown. The method, boiled down:
as §1

The target in experiment [3] is HSF1 (Homo sapiens, UniProt Q00613 1-529). Particulars: protein: recombinant; tags: N-terminal GST; chain copies: 3; dsDNA, one strand shown. In a few lines:
as §1

Experiment [4] has as its target T2, SPIC (Homo sapiens, UniProt Q8N5J4 1-248).
T2 sequence: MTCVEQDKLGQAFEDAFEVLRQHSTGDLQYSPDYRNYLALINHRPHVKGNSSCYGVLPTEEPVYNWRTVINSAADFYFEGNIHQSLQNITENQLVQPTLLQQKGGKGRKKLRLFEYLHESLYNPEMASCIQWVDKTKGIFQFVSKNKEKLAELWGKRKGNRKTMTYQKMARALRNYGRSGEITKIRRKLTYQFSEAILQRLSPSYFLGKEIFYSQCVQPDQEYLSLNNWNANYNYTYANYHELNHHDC
The settings on record: protein: recombinant; tags: N-terminal GST; dsDNA, one strand shown. In a few lines: as §1

Experiment [5] deals with ELF4 (Homo sapiens, UniProt Q99607 1-663). The settings on record: protein: recombinant; tags: N-terminal GST; dsDNA, one strand shown. In a few lines:
as §1

Experiment [6] has as its target T3, ELK4 (Homo sapiens, UniProt P28324-2 1-405).
T3 sequence: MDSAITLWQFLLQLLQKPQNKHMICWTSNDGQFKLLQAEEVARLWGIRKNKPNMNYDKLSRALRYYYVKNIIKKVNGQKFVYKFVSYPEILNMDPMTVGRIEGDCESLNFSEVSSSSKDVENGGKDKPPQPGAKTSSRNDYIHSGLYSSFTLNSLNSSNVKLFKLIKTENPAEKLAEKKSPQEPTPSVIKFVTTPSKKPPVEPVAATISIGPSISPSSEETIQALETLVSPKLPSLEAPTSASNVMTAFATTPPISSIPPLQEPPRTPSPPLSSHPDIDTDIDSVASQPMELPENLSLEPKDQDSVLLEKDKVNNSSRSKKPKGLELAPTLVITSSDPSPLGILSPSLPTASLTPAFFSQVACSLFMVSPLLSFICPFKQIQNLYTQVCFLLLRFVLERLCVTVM
The settings on record: protein: recombinant; tags: N-terminal GST; dsDNA, one strand shown. The method, boiled down:
as §1

The target in experiment [7] is T4, ETV2 (Homo sapiens, UniProt O00321 1-342).
T4 sequence: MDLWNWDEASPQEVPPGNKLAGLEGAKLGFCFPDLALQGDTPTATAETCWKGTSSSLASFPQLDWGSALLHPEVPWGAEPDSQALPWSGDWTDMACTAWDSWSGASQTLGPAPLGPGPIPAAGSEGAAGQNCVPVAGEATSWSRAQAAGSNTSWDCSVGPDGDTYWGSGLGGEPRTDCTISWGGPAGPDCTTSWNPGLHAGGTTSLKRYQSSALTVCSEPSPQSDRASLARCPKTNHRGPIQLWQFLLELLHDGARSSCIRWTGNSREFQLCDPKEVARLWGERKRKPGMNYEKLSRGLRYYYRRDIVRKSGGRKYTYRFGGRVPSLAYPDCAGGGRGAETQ
Particulars: protein: recombinant; tags: N-terminal GST; dsDNA, one strand shown. The method, boiled down: as §1

In experiment [8] the target is T5, ELF3 (Homo sapiens, UniProt P78545 1-371).
T5 sequence: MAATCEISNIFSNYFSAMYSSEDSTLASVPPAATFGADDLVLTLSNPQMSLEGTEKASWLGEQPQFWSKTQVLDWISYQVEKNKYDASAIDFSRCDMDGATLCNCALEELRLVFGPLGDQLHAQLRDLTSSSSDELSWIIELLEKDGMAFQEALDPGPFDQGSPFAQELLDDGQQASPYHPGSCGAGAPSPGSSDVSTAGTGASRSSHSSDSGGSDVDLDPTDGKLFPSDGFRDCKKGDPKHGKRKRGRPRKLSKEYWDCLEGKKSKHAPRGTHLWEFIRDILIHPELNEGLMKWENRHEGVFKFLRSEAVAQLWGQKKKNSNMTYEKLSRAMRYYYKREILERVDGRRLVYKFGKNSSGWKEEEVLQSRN
The settings on record: protein: recombinant; tags: N-terminal GST; dsDNA, one strand shown. The method, boiled down: as §1

Experiment [9] deals with CRX (Homo sapiens, UniProt O43186 1-299). Particulars: protein: recombinant; tags: N-terminal GST; dsDNA, one strand shown. The method, boiled down:
as §1

The target of experiment [10] is ETV1 (Homo sapiens, UniProt P50549 1-477). The settings on record: protein: recombinant; tags: N-terminal GST; dsDNA, one strand shown. In a few lines: as §1
In experiment [11] the target is T6, ERF (Homo sapiens, UniProt P50548 1-548).
T6 sequence: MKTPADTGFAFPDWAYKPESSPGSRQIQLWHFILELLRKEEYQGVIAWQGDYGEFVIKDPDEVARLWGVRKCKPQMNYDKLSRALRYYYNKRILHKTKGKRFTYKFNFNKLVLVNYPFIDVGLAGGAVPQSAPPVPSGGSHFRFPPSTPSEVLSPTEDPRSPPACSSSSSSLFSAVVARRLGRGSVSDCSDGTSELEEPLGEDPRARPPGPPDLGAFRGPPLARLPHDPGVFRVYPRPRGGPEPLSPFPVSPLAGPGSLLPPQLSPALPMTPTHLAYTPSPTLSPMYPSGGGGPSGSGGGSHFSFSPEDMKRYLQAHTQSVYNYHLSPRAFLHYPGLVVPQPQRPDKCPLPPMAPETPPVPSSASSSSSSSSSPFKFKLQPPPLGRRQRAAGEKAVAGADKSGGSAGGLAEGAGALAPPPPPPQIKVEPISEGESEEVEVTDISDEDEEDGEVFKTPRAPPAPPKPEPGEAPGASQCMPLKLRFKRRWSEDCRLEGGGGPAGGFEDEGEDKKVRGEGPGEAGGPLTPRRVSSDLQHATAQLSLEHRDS
The settings on record: protein: recombinant; tags: N-terminal GST; dsDNA, one strand shown. In a few lines:
as §1

In experiment [12] the target is T7, ETV3L (Homo sapiens, UniProt Q6ZN32 1-361).
T7 sequence: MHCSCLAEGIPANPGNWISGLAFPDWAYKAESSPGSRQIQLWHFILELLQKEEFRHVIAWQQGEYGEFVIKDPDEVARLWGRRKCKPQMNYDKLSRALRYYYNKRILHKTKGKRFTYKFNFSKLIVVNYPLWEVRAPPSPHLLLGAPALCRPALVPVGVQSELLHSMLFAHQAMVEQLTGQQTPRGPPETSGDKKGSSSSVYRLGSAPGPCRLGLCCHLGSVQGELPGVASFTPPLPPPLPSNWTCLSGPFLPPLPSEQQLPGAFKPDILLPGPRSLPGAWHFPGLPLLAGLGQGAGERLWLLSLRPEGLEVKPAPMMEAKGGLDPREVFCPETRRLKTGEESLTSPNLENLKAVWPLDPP
Particulars: protein: recombinant; tags: N-terminal GST; dsDNA, one strand shown. The method, boiled down:
as §1

Experiment [13] addresses T8, ETS2 (Homo sapiens, UniProt P15036 1-469).
T8 sequence: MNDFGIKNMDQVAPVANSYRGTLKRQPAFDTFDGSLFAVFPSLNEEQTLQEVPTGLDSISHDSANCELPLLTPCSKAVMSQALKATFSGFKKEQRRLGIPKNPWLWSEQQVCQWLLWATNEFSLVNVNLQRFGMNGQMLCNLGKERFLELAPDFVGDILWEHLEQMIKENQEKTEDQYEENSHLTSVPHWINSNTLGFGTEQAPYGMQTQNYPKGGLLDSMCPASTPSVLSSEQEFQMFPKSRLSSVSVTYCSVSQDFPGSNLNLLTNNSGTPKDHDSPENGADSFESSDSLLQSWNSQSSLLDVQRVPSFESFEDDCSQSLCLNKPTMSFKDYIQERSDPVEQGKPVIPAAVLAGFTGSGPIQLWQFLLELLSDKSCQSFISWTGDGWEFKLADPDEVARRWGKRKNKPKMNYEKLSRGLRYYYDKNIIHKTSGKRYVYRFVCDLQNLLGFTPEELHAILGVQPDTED
The settings on record: protein: recombinant; tags: N-terminal GST; dsDNA, one strand shown. The method, boiled down: as §1

In experiment [14] the target is T9, SPDEF (Homo sapiens, UniProt O95238 1-335).
T9 sequence: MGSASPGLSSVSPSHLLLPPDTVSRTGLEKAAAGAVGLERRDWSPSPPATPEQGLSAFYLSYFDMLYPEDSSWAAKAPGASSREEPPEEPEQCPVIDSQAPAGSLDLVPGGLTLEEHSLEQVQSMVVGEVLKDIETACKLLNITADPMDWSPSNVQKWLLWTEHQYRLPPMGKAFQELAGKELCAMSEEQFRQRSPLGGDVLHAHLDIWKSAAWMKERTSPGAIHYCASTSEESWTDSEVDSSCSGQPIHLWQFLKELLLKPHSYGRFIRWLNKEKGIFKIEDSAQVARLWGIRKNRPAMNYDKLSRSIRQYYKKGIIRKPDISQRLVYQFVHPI
Particulars: protein: recombinant; tags: N-terminal GST; dsDNA, one strand shown. The method, boiled down:
as §1

For experiment [15], the target named is T10, ETV7 (Homo sapiens, UniProt Q9Y603 1-341).
T10 sequence: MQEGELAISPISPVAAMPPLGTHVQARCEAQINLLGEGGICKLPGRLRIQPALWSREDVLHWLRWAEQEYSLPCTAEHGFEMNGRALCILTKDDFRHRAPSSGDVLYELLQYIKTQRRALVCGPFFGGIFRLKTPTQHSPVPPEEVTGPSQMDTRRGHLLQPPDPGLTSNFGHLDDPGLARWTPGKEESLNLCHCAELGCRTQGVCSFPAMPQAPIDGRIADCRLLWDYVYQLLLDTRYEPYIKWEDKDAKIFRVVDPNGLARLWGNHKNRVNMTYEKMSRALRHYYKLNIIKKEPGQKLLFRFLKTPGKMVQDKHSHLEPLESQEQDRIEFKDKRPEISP
The settings on record: protein: recombinant; tags: N-terminal GST; dsDNA, one strand shown. The method, boiled down:
as §1

Experiment [16] concerns the target T11, ELF5 (Homo sapiens, UniProt Q9UKW6-2 1-255).
T11 sequence: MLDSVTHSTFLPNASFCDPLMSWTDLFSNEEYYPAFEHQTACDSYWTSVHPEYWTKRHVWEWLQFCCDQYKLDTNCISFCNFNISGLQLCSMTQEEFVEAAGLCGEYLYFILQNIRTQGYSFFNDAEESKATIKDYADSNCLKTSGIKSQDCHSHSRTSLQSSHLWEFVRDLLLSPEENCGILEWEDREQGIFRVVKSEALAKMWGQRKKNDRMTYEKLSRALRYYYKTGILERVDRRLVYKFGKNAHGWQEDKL
The settings on record: protein: recombinant; tags: N-terminal GST; dsDNA, one strand shown. In a few lines:
as §1

Experiment [17] deals with T12, ETV3 (Homo sapiens, UniProt P41162-2 1-143).
T12 sequence: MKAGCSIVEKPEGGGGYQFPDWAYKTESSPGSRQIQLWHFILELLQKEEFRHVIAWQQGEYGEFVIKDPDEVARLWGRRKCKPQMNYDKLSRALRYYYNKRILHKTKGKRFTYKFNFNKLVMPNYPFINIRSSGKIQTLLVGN
The settings on record: protein: recombinant; tags: N-terminal GST; dsDNA, one strand shown. In a few lines: as §1

The target of experiment [18] is ETV6 (Homo sapiens, UniProt P41212 1-452). Particulars: protein: recombinant; tags: N-terminal GST; dsDNA, one strand shown. The method, boiled down: as §1
ETV6, sequence (P41212 whole entry): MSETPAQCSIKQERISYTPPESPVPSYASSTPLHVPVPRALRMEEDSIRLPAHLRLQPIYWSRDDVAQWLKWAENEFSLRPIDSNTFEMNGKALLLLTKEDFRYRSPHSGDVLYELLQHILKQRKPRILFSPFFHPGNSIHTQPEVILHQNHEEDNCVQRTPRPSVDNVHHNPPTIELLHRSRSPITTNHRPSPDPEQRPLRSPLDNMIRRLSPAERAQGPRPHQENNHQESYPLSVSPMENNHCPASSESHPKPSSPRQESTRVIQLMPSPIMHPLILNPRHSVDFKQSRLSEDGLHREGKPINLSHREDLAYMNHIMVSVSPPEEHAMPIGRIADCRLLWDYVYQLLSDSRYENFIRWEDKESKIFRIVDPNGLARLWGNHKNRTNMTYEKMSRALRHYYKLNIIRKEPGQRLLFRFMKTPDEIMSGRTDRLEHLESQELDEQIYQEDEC

HSF1, sequence (Q00613 whole entry): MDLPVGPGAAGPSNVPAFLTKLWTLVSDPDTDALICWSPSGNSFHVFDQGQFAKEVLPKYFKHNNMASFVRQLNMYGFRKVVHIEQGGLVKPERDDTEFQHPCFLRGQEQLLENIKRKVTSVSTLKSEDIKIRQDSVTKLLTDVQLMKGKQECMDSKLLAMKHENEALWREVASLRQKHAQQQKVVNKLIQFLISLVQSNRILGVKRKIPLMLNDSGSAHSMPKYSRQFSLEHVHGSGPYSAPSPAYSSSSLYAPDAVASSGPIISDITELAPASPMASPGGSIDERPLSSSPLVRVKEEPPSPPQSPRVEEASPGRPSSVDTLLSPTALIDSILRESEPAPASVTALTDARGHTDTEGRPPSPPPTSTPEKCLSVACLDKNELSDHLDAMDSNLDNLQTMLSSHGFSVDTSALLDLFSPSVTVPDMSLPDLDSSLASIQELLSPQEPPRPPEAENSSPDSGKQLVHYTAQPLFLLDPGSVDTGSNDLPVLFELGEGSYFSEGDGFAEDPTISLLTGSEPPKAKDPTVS
ELF4, sequence (Q99607 whole entry): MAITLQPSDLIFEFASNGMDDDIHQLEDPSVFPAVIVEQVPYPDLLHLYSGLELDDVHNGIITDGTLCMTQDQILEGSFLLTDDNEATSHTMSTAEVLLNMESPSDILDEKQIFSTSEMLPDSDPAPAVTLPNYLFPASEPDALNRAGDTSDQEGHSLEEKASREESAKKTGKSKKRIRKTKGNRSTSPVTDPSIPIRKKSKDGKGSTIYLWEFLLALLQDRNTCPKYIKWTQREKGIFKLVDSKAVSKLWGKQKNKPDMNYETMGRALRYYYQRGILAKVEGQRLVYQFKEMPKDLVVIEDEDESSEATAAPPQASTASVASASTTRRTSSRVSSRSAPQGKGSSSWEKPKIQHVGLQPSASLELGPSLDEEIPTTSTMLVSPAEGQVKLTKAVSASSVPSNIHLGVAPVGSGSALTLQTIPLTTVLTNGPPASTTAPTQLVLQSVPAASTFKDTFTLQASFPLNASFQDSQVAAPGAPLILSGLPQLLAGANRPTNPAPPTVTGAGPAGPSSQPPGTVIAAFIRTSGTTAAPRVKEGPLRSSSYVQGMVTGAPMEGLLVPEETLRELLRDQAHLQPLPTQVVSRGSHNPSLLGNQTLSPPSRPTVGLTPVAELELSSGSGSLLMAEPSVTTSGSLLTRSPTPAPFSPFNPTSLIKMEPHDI
ETV5, sequence (P41161 whole entry): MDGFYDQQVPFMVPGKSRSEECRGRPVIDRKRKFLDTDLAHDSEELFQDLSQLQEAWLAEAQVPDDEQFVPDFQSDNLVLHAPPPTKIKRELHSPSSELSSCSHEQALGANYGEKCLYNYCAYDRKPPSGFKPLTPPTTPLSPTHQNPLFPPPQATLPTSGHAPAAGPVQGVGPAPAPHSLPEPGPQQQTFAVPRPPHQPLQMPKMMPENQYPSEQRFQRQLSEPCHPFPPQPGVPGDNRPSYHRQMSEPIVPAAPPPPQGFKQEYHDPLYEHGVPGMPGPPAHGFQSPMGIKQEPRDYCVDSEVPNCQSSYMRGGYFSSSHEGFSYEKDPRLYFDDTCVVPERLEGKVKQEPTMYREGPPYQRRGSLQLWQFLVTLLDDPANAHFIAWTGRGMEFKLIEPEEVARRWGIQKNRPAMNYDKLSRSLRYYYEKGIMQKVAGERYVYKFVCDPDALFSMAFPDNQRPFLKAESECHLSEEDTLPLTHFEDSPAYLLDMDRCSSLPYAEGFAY
ETV1, sequence (P50549 whole entry): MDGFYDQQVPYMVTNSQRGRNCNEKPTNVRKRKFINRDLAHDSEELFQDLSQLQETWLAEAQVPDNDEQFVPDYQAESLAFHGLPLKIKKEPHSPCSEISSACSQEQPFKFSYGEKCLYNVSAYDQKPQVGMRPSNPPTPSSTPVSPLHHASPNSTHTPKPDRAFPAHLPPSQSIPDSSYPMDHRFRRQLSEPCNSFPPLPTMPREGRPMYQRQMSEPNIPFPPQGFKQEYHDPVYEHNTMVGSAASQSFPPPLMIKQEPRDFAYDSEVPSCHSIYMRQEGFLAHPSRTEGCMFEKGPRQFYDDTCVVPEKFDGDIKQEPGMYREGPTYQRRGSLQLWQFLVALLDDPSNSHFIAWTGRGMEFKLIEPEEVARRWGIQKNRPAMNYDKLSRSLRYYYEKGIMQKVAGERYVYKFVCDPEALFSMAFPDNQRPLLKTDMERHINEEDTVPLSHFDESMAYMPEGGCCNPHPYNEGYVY
CRX, sequence (O43186 whole entry): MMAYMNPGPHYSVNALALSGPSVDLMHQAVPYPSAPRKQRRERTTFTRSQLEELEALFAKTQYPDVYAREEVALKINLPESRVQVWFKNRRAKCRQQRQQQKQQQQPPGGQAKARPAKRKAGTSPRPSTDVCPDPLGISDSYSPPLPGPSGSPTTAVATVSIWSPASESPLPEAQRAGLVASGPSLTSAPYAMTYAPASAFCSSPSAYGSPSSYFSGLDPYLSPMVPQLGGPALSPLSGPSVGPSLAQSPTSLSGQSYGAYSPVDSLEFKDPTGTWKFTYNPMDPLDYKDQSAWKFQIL

Turning to GCTTCT, the binding signal was 1.41 fold enrichment (6-mer frequency, TF over GST control) in [1]; 1.57 fold enrichment (6-mer frequency, TF over GST control) in [2]; 2.32 fold enrichment (6-mer frequency, TF over GST control) in [3]; 1.48 fold enrichment (6-mer frequency, TF over GST control) in experiment [4]; 1.6 fold enrichment (6-mer frequency, TF over GST control) in [5]; 1.4 fold enrichment (6-mer frequency, TF over GST control) in [6]. In addition, the binding signal in [7] is 1.46 fold enrichment (6-mer frequency, TF over GST control); in experiment [8], 1.25 fold enrichment (6-mer frequency, TF over GST control); in experiment [9], 1.81 fold enrichment (6-mer frequency, TF over GST control); in experiment [10], 1.42 fold enrichment (6-mer frequency, TF over GST control); in experiment [11], 1.64 fold enrichment (6-mer frequency, TF over GST control); in [12], 1.37 fold enrichment (6-mer frequency, TF over GST control). In addition, the binding signal was 1.5 fold enrichment (6-mer frequency, TF over GST control) in experiment [13]; 1.34 fold enrichment (6-mer frequency, TF over GST control) in experiment [14]; 1.43 fold enrichment (6-mer frequency, TF over GST control) in [15]; 1.56 fold enrichment (6-mer frequency, TF over GST control) in experiment [16]; 1.4 fold enrichment (6-mer frequency, TF over GST control) in experiment [17]; 1.45 fold enrichment (6-mer frequency, TF over GST control) in experiment [18].

The record behind these values is PMC7862700, “An all-to-all approach to the identification of sequence-specific readers for epigenetic DNA modifications on cytosine”.
